As a reminder, the Inhibition is the drop in the measured response relative to a control, in per cent. Higher therefore signals strong suppression.

Common to all, as to format: functional
The test system of test [1] is Plasmodium falciparum. The test is described as follows: GSK_TCMDC: Inhibition of Plasmodium falciparum 3D7 in whole red blood cells, using parasite LDH activity as an index of growth. Test compounds present at 2uM.
Test [2] deals with Plasmodium falciparum. The test is described as follows: GSK_TCMDC: Inhibition of Plasmodium falciparum Dd2 in whole red blood cells, using parasite LDH activity as an index of growth. Test compounds present at 2uM.
The test system of test [3] is HepG2. The test is described as follows: GSK_TCMDC: Percent inhibition of human HepG2 cell line. Test compounds present at 10uM.

For the molecule `CCOc1cc(C)ccc1C1CCN(CCCCNC(=O)c2ccc(NC(=O)c3cc(Cl)cc(Cl)c3)cc2)CC1`, the Inhibition in test [1] was 99%; in test [2], 78%; in test [3] it was 4%.
The matching figures for `Cl.N#Cc1cccc(-c2cccc(C(=O)NC3CCC(CCN4CCc5ccc(C#N)cc5CC4)CC3)c2)c1` (stereo not drawn): 99%, 57% and 31%.
For `CCOC(=O)c1[nH]c2ccc(F)cc2c1NC(=O)CN1CCN(c2cccc(C(F)(F)F)c2)CC1`, in that order: 96%, 90% and 12%.
On to `Cc1[nH]c2ccccc2c(=O)c1Br`, for which the Inhibition in test [1] amounted to 94%; in test [2] it was 84%; in test [3] it was 2%.
For `CCOc1cc(/C=N/Nc2nc3ccccc3[nH]2)ccc1OCc1ccc([N+](=O)[O-])cc1`, in that order: 100%, 1% and 2%.
For `Cc1nc(N/C=C/c2ccc(O)cc2)cc(N2CCCC2)n1`, in that order: 93%, 54% and 0%.
Regarding `CC(O)C(=O)O.COc1cc(Cc2cnc(N)nc2N)c2c(c1OC)OC(C)(C)C=C2`, the Inhibition is listed as 93% in test [1], 2% in test [2] and 7% in test [3].
As for `Cc1cnc(-c2ccc(NC(=O)c3coc4ccc(N5CC(C)N(C)C(C)C5)cc34)cc2)o1.Cl` (stereo not drawn), the Inhibition in test [1] amounted to 96%; in test [2] it was 39%; in test [3], 18%.
On to `Cc1cc(N[C@@H](Cc2ccccc2)C(=O)NCCOc2ccccc2)nc(NCCc2ccc(F)cc2)n1.O=C(O)C(F)(F)F`, for which the Inhibition in test [1] is given as 99%; in test [2], 86%; in test [3], 5%.
On to `COc1ccccc1C1CN(CCNC(=O)c2nc(C)c[nH]2)Cc2ccccc2O1` (stereo not drawn), for which the figures for the Inhibition in test [1], in test [2] and in test [3] were 90%, 86% and 4%, respectively.
As for `NC(=O)c1ccc(NCC(=O)Nc2cccc(-c3cccc(-c4nc5ccccc5[nH]4)c3)c2)cc1`, the results for the Inhibition in test [1], in test [2] and in test [3] were 99%, 30% and 9%, respectively.
The matching figures for `Cc1cc(C(=O)Nc2ccc3c(c2)CCN3C2CCN(Cc3cc(F)cc(F)c3F)C2)no1` (stereo not drawn): 95%, 96% and 0%.
Turning to `COC(=O)CCn1c(C2CCN(CC3CCC(NC(=O)/C=C/c4ccc(Cl)c(Cl)c4)CC3)CC2)nc2ccccc21` (stereo not drawn), the Inhibition in test [1] was 94%; in test [2], 10%; in test [3], 14%.
For `O=C(O)C(F)(F)F.O=C1OC2(CCN(Cc3cccc(-c4ncc[nH]4)c3)CC2)CN1CCNCc1ccccc1`, in that order: 94%, 0% and 0%.
The matching figures for `CC(C)N1CCN(C(CN2CCN(CCCOc3cccc4ccccc34)CC2)c2ccc(F)cc2)CC1.Cl` (stereo not drawn): 100%, 75% and 54%.
For `Cn1cc(C(=O)Nc2cccc(-c3cccc(-c4nc5cc(F)ccc5[nH]4)c3)c2)n(C)c1=O`, in that order: 98%, 50% and 15%.
Turning to `Cc1cccc2nc(-c3ccc(-c4ccc(CN5CCN(CCN6CCOCC6)CC5)cc4)s3)[nH]c12.O=C(O)C(F)(F)F`, the results for the Inhibition in test [1], in test [2] and in test [3] were 100%, 99% and 41%, respectively.
As for `CC(=O)Nc1cccc(CNCc2ccc(-c3cnc(N4CCCC(c5ccccc5)C4)nc3)cc2)c1.O=CO` (stereo not drawn), the figures for the Inhibition in test [1], in test [2] and in test [3] were 84%, 22% and 16%, respectively.
The matching figures for `COc1ccc2ncc(C#N)c(CCN3CCC(NCc4ccc5c(c4)OCCO5)CC3)c2c1.Cl`: 96%, 31% and 12%.
In the case of `Cc1cnn(-c2cccc(C(=O)NC3CCC(CCN4CCc5ccc(C#N)cc5CC4)CC3)c2)c1.Cl` (stereo not drawn), the Inhibition in test [1] worked out at 94%; in test [2] it was 48%; in test [3], 24%.
For `COc1ccc2c(NN=Cc3ccc(Cl)cc3)ccnc2c1`, in that order: 100%, 100% and 8%.

For the origin of these results see ChEMBL document CHEMBL1157539, “Thousands of chemical starting points for antimalarial lead identification” (Nature, 2010).
